Data from PMC4081100, “A DNA-binding-site landscape and regulatory network analysis for NAC transcription factors in Arabidopsis thaliana”.

Key:
Assay in all cases: universal protein binding microarray (PBM); transcription factors of Arabidopsis thaliana; high values mean tight binding
GST-ANAC092(1-176) = molecular target: T1, GST-ANAC092(1-176) (Arabidopsis thaliana, UniProt Q9FKA0 1-176); settings: protein: recombinant; tags: GST; chain copies: 2; dsDNA, one strand shown
T1 sequence: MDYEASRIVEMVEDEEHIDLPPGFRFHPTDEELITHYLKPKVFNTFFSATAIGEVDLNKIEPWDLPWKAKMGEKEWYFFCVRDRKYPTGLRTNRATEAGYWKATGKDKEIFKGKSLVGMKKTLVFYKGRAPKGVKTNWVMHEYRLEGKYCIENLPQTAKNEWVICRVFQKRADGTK
Outline: (§1)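 For zinc-finger proteins, zinc acetate was added while GST-tagged NAC-domain, full-length or DNA-binding-domain proteins were induced in cells. Purification used glutathione–Sepharose 4B, and quantification used A280 or anti-GST western blot. Custom all-10-mer Agilent 4 × 180K arrays, made double-stranded by primer extension, each received a protein at 200 to 500 nM final in duplicate. Scoring covered gapped and ungapped 8-mers, with binding given as the normalised enrichment score (E-score).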

GST-NTL6(1-168) = GST-NTL6(1-168) (Arabidopsis thaliana, UniProt Q9SCK6 1-168); settings: protein: recombinant; tags: GST; chain copies: 2; dsDNA, one strand shown
GST-NTL6(1-168), sequence (Q9SCK6 1-168): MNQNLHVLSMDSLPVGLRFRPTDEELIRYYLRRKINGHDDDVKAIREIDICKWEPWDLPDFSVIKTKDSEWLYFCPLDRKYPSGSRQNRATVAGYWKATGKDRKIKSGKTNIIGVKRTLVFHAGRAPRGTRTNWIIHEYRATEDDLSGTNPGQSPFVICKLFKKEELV
Outline: as §1

GST-ANAC019 NAC domain = molecular target: T2, GST-ANAC019 NAC domain (Arabidopsis thaliana, UniProt Q9C932 14-162); settings: protein: recombinant; tags: GST; chain copies: 2; dsDNA, one strand shown
T2 sequence: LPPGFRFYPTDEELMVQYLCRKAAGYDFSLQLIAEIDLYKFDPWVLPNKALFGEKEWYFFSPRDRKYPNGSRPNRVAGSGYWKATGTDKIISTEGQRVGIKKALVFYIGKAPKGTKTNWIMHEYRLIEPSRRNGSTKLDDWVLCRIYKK
Outline: as §1

GST-ANAC055(1-171) = molecular target: T3, GST-ANAC055(1-171) (Arabidopsis thaliana, UniProt Q9LDY8 1-171); settings: protein: recombinant; tags: GST; chain copies: 2; dsDNA, one strand shown
T3 sequence: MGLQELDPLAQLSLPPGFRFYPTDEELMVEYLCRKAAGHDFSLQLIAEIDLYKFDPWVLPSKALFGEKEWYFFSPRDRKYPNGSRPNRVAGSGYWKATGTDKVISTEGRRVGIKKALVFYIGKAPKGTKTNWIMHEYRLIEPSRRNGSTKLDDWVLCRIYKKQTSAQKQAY
Outline: as §1

GST-ATAF1 NAC domain = molecular target: T4, GST-ATAF1 NAC domain (Arabidopsis thaliana, UniProt Q39013 7-158); settings: protein: recombinant; tags: GST; chain copies: 2; dsDNA, one strand shown
T4 sequence: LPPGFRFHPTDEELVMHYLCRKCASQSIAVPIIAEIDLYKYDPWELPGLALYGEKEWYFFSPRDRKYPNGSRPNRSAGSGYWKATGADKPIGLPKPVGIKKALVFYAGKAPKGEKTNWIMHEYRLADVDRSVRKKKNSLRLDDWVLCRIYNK
Outline: as §1

[1] = molecular target: T5, GST-ANAC092(1-285) full length (Arabidopsis thaliana, UniProt Q9FKA0 1-285); settings: protein: recombinant; tags: GST; chain copies: 2; dsDNA, one strand shown
T5 sequence: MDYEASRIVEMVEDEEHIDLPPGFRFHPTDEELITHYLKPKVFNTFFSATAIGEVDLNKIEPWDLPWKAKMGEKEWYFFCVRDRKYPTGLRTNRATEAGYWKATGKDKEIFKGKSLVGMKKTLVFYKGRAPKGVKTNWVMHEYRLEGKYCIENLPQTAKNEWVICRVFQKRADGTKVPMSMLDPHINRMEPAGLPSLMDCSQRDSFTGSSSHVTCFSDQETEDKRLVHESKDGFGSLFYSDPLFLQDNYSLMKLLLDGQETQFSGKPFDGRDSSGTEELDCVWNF
Outline: as §1

GST-NAP(1-166) = molecular target: T6, GST-NAP(1-166) (Arabidopsis thaliana, UniProt O49255 1-166); settings: protein: recombinant; tags: GST; chain copies: 2; dsDNA, one strand shown
T6 sequence: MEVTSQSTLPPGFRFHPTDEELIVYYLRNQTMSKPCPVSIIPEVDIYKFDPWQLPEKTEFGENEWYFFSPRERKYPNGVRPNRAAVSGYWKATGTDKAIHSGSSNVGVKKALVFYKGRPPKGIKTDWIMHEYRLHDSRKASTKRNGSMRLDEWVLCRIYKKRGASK
Outline: as §1

GST-NST2(1-184) = molecular target: T7, GST-NST2(1-184) (Arabidopsis thaliana, UniProt Q9M274 1-184); settings: protein: recombinant; tags: GST; chain copies: 2; dsDNA, one strand shown
T7 sequence: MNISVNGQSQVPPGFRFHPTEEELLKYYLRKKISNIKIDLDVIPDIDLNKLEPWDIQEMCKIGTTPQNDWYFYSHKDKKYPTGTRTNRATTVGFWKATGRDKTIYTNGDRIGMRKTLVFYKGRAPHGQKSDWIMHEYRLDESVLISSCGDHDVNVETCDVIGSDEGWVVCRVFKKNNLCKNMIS
Outline: as §1

GST-NTL8 NAC domain = molecular target: T8, GST-NTL8 NAC domain (Arabidopsis thaliana, UniProt Q9XIN7 14-156); settings: protein: recombinant; tags: GST; chain copies: 2; dsDNA, one strand shown
T8 sequence: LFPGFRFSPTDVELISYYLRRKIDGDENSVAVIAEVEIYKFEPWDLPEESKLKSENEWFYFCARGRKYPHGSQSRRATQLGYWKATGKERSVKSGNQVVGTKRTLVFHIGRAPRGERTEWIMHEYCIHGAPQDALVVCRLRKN
Outline: as §1

GST-SND1(1-203) = molecular target: T9, GST-SND1(1-203) (Arabidopsis thaliana, UniProt Q9LPI7 1-203); settings: protein: recombinant; tags: GST; chain copies: 2; dsDNA, one strand shown
T9 sequence: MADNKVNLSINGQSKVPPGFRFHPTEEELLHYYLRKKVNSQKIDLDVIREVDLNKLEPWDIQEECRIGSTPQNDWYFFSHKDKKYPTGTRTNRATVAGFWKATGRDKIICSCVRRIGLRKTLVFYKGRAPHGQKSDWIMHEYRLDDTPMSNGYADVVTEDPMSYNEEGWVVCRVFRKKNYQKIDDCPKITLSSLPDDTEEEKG
Outline: as §1

GST-VND3 NAC domain = molecular target: T10, GST-VND3 NAC domain (Arabidopsis thaliana, UniProt Q9FH59 12-162); settings: protein: recombinant; tags: GST; chain copies: 2; dsDNA, one strand shown
T10 sequence: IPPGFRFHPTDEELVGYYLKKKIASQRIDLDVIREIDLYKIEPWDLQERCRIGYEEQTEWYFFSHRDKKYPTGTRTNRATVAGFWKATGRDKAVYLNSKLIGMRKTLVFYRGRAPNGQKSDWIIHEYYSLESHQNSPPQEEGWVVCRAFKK
Outline: as §1

GST-VND7 NAC domain = molecular target: T11, GST-VND7 NAC domain (Arabidopsis thaliana, UniProt Q9C8W9 9-158); settings: protein: recombinant; tags: GST; chain copies: 2; dsDNA, one strand shown
T11 sequence: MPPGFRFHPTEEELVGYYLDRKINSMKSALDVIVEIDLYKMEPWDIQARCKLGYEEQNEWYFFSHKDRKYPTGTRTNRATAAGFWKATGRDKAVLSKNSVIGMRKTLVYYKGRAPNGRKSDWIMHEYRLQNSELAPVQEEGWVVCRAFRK
Outline: as §1

GST-WRKY1(266-371) = GST-WRKY1(266-371) (Arabidopsis thaliana, UniProt Q9SI37 266-371); settings: protein: recombinant; tags: GST; dsDNA, one strand shown
GST-WRKY1(266-371), sequence (Q9SI37 266-371): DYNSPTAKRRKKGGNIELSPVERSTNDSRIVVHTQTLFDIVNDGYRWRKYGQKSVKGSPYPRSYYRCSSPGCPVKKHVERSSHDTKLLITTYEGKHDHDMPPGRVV
Outline: as §1

Sequence	binding signal (GST-ANAC092(1-176)) [E-score]	binding signal (GST-NTL6(1-168)) [E-score]	binding signal (GST-ANAC019 NAC domain) [E-score]	binding signal (GST-ANAC055(1-171)) [E-score]	binding signal (GST-ATAF1 NAC domain) [E-score]	binding signal [1] [E-score]	binding signal (GST-NAP(1-166)) [E-score]	binding signal (GST-NST2(1-184)) [E-score]	binding signal (GST-NTL8 NAC domain) [E-score]	binding signal (GST-SND1(1-203)) [E-score]	binding signal (GST-VND3 NAC domain) [E-score]	binding signal (GST-VND7 NAC domain) [E-score]	binding signal (GST-WRKY1(266-371)) [E-score]
CTTACTTA	0.205	0.454	0.164	0.137	0.154	0.276	0.111	0.221	0.208	0.317	0.209	0.106	0.235
ACGTAACG	0.423	0.0652	0.436	0.389	0.348	0.438	0.411	0.272	0.118	0.415	0.359	0.409	0.078
ATTACGTG	0.457	0.112	0.468	0.432	0.372	0.462	0.419	0.296	0.146	0.252	0.446	0.437	0.127
GTAAGTCA	0.109	0.283	0.134	0.228	0.238	0.268	0.0612	0.21	–	0.234	0.19	0.232	0.429
CAAGGAAA	0.231	0.31	0.165	0.147	0.167	0.241	0.0952	0.189	0.46	0.242	0.202	0.181	0.0889
ATTTCCCC	0.143	0.221	0.13	0.101	0.0697	0.175	0.0823	0.17	0.428	0.199	0.205	0.153	0.116
TGAAGAAA	0.188	0.339	0.151	0.114	0.129	0.0672	0.0893	0.241	0.45	0.152	0.121	0.215	0.211
AACGTAAA	0.254	0.0913	0.175	0.241	0.298	0.342	0.24	0.36	–	0.436	0.252	0.248	0.165
CACGCAAG	0.481	0.0685	0.413	0.354	0.268	0.484	0.348	0.358	0.155	0.404	0.415	0.367	0.0865
AGACGCAA	0.453	0.0768	0.222	0.246	0.262	0.462	0.433	0.242	0.107	0.265	0.295	0.276	0.0554
AATTACGT	0.439	0.142	0.472	0.446	0.435	0.421	0.454	0.352	0.205	0.42	0.47	0.46	0.185
